Reference: PubChem BioAssay (NCI)
About 83,000 compounds went through this panel and 20% of them were active in at least one assay; those are over-represented in the sample as a whole.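 Negative percent growth values reflect cell death: -40 means 40% of the cells present at the start died, and -100 means all died.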 Active and inactive are the calls of the source. The calls were made as follows: active = growth percent below 10; inactive = the rest.

How the values were obtained:
Experiment in all cases: NCI-60 one-dose screen, 48 h (100 = growth as untreated, 0 = no growth, -100 = all killed)
Settings in all cases: 10 µM unless noted
DU-145 prostate = test system: DU-145 prostate
K-562 leukemia = test system: K-562 leukemia
MALME-3M melanoma = test system: MALME-3M melanoma
MDA-MB-231 breast = test system: MDA-MB-231 breast
RXF 393 renal = test system: RXF 393 renal
SF-268 CNS = test system: SF-268 CNS
SF-295 CNS = test system: SF-295 CNS
SF-539 CNS = test system: SF-539 CNS
UACC-257 melanoma = test system: UACC-257 melanoma
M14 melanoma = test system: M14 melanoma
HCT-15 colon = test system: HCT-15 colon
HT29 colon = test system: HT29 colon
SNB-75 CNS = test system: SNB-75 CNS
SNB-19 CNS = test system: SNB-19 CNS
U251 CNS = test system: U251 CNS
PC-3 prostate = test system: PC-3 prostate
SK-MEL-5 melanoma = test system: SK-MEL-5 melanoma
UACC-62 melanoma = test system: UACC-62 melanoma
LOX IMVI melanoma = test system: LOX IMVI melanoma
SK-MEL-28 melanoma = test system: SK-MEL-28 melanoma

Measured: growth

Cc1[nH]c(C(=O)Nc2ccc(C(=O)N3CCNCC3)cc2OC(C)C)c(Cl)c1Cl
active: K-562 leukemia -28.6% | HT29 colon 9.76% | LOX IMVI melanoma -16%
inactive: DU-145 prostate 68.1% | MALME-3M melanoma 72.6% | MDA-MB-231 breast 22.9% | RXF 393 renal 71.3% | SF-268 CNS 74.4% | SF-295 CNS 107% | SF-539 CNS 80.8% | UACC-257 melanoma 101% | M14 melanoma 45.5% | HCT-15 colon 49.7% | SNB-75 CNS 77.5% | SNB-19 CNS 77.5% | U251 CNS 35.8% | PC-3 prostate 71.5% | SK-MEL-5 melanoma 93.4% | UACC-62 melanoma 102% | SK-MEL-28 melanoma 105%

Cc1ccc(C(=O)N/N=C/c2cccc(Oc3ccccc3)c2)cn1
inactive: DU-145 prostate 88.7% | K-562 leukemia 23.8% | MALME-3M melanoma 64.8% | MDA-MB-231 breast 65.3% | RXF 393 renal 71.6% | SF-268 CNS 79.1% | SF-295 CNS 41.6% | SF-539 CNS 72.9% | UACC-257 melanoma 72.4% | M14 melanoma 50% | HCT-15 colon 38.5% | HT29 colon 20% | SNB-75 CNS 65.7% | SNB-19 CNS 65.6% | PC-3 prostate 76.7% | SK-MEL-5 melanoma 47.4% | UACC-62 melanoma 38.3% | LOX IMVI melanoma 63.9% | SK-MEL-28 melanoma 63.7%

COc1ccc(-c2nc3sc(-c4ccc(Cl)cc4)cn3n2)cc1
active: SNB-75 CNS -1.66% | SNB-19 CNS -1.95% | U251 CNS -67.9%
inactive: DU-145 prostate 80.7% | K-562 leukemia 61.5% | MALME-3M melanoma 50.8% | MDA-MB-231 breast 13.3% | RXF 393 renal 59% | SF-268 CNS 65.1% | SF-295 CNS 24.2% | SF-539 CNS 15.4% | UACC-257 melanoma 84.6% | M14 melanoma 91.1% | HCT-15 colon 72% | HT29 colon 17.3% | PC-3 prostate 58.1% | SK-MEL-5 melanoma 72.6% | UACC-62 melanoma 68.6% | SK-MEL-28 melanoma 100%

Oc1c(I)cc(I)cc1CNCCCN(Cc1ccccn1)Cc1ccccn1
active: DU-145 prostate -45.8% | K-562 leukemia 5.96% | MALME-3M melanoma -73.2% | MDA-MB-231 breast -66.2% | RXF 393 renal -86.6% | SF-268 CNS -27.3% | SF-295 CNS -83.6% | SF-539 CNS -88.3% | UACC-257 melanoma -41.5% | M14 melanoma -72% | HCT-15 colon -37.7% | HT29 colon -12.9% | SNB-75 CNS -89% | SNB-19 CNS 2.67% | PC-3 prostate -55.5% | SK-MEL-5 melanoma -96.9% | UACC-62 melanoma -55.5% | LOX IMVI melanoma -91.7% | SK-MEL-28 melanoma -33.8%

CN(C)CCS(=O)(=O)Nc1cc(-c2ccc3ncc(C#N)c(Nc4ccc(F)c(Cl)c4)c3c2)cnc1Cl
active: DU-145 prostate -10.3% | K-562 leukemia 6.62% | MALME-3M melanoma -50.5% | MDA-MB-231 breast -39.5% | RXF 393 renal -56% | SF-268 CNS -41% | SF-295 CNS -19% | SF-539 CNS -36.4% | UACC-257 melanoma -17.3% | M14 melanoma -40.4% | HCT-15 colon -14.6% | HT29 colon 5.5% | SNB-75 CNS -21% | SNB-19 CNS -67.2% | PC-3 prostate -43.5% | SK-MEL-5 melanoma -89.8% | UACC-62 melanoma -77.2% | LOX IMVI melanoma -61.3% | SK-MEL-28 melanoma -31.5%

O=C(Nc1ccc(-c2nc(-c3cccc(OCCN4CCOCC4)c3)c(-c3ccnc(Br)c3)[nH]2)cc1)c1ccccc1
inactive: DU-145 prostate 55.6% | MDA-MB-231 breast 29.2% | SF-268 CNS 38.9% | PC-3 prostate 18.3%
active: K-562 leukemia 0.946% | MALME-3M melanoma -21% | RXF 393 renal -49.9% | SF-295 CNS -70.9% | SF-539 CNS -39.8% | UACC-257 melanoma -0.153% | M14 melanoma 6.5% | HCT-15 colon -7.78% | HT29 colon 1.79% | SNB-75 CNS -37.3% | SNB-19 CNS -0.968% | SK-MEL-5 melanoma -92.7% | UACC-62 melanoma -15.9% | LOX IMVI melanoma -58.8% | SK-MEL-28 melanoma -29.5%

CCOC(=O)c1sc2ncc(-c3ccc(OC)cc3)n2c1C
inactive: DU-145 prostate 105% | K-562 leukemia 91.2% | MALME-3M melanoma 101% | MDA-MB-231 breast 92.4% | RXF 393 renal 111% | SF-268 CNS 98.1% | SF-295 CNS 96.4% | SF-539 CNS 91.8% | UACC-257 melanoma 105% | M14 melanoma 95.3% | HCT-15 colon 90.2% | HT29 colon 102% | SNB-75 CNS 92% | SNB-19 CNS 92.4% | PC-3 prostate 92.1% | SK-MEL-5 melanoma 94.3% | UACC-62 melanoma 78.6% | LOX IMVI melanoma 93.4% | SK-MEL-28 melanoma 106%

C/C(=C(/c1ccccc1)c1ccc(N2C(=O)c3cccc4c(N5CCN(C)CC5)ccc(c34)C2=O)cc1)c1ccccc1
inactive: DU-145 prostate 82.8% | MALME-3M melanoma 81.4% | MDA-MB-231 breast 94.5% | RXF 393 renal 74.8% | SF-268 CNS 96.2% | SF-295 CNS 83.3% | SF-539 CNS 72.3% | UACC-257 melanoma 79.8% | M14 melanoma 85.6% | HCT-15 colon 56.8% | HT29 colon 24.8% | SNB-75 CNS 98.1% | SNB-19 CNS 88.9% | PC-3 prostate 61.4% | SK-MEL-5 melanoma 76.3% | UACC-62 melanoma 73.5% | LOX IMVI melanoma 24.6% | SK-MEL-28 melanoma 88.4%
active: K-562 leukemia 9.2%
